# Assay results reported in PubChem BioAssay AID720533 (National Center for Advancing Translational Sciences (NCATS), 2013).
# In all, about 18,000 compounds went through this assay and about 750 (4.2%) were called active. Another 13% or so got no clear call; they are omitted. The full list was thinned out, with actives kept by preference. A number with no mark means an inactive call. The call rests on the fitted dose curve; tested in HEK293 cells.
# Assay: qHTS for Inhibitors of binding or entry into cells for Lassa Virus
# Conditions: Lassa virus pseudotyped entry inhibition, cell-based qHTS; series mostly up to 49.2 µM; activity change, negative = inhibition: at the top concentration
# On the % scale 0 is the no-effect control and ±100 the full control effect; potency means the concentration at half of the fitted maximal effect.
SMILES,"activity change, negative = inhibition",Potency
CN1CC(O)c2cc(N=NC(N)=O)c(O)cc21 (configuration not stated),-5.48%,–
Cc1ccc(-c2cc(=O)c3ccc(Cl)cc3[nH]2)cc1,0.446%,–
C=C(C(C)=O)C(O)c1cccs1 (configuration not stated),inactive,–
CC1(C)OC[C@@H](COC(=O)CCc2ccc(OC[C@@H](O)CNCCNC(=O)N3CCOCC3)cc2)O1,inactive,–
O=C(C1CCCCC1)N1C[C@H](O)[C@H](n2cc(-c3ccc(F)cc3)nn2)C[C@@H]1c1ccccc1,-16.6%,–
COC(=O)C1=C(C)N(Cc2ccccc2)C(=NCCc2ccccn2)NC1c1cccc(C(F)(F)F)c1 (configuration not stated),-11.6% [at 8.59 µM],–
Cc1cccc(CN2CCN(C3CN(Cc4cn(Cc5ccccc5F)nn4)S(=O)(=O)C3)CC2)c1 (configuration not stated),23.5%,–
O=C(C=Cc1ccccc1)Nc1cccc(C(=O)N2CCCCC2)c1,28.6%,–
O=C(OCc1ccccc1)c1ccc(O)cc1,5.78%,–
Cc1nnc(C(=O)NC(C)(C)c2nc(C(=O)NCc3ccc(F)cc3)c(O)c(=O)n2C)o1,-10.3%,–
O=C(/C=C/c1ccccc1)c1ccccc1O,4.23%,–
CC1=C(/C=C/C(C)=C/C=C/C(C)=C/C=C/C=C(C)/C=C/C=C(C)/C=C/C2=C(C)CCCC2(C)C)C(C)(C)CCC1,9.81%,–
Cc1cnc(C(=O)N2CCOc3ccc(CN4CCCC(C(=O)c5cccnc5)C4)cc3C2)[nH]1 (configuration not stated),-5.06%,–
O=C1C2=C(C(=O)c3ccccc31)[C@H]1O[C@](CCCCN3C(=O)c4ccccc4C3=O)(Cc3c1ccc1ccccc31)O2,10.1% [at 8.59 µM],–
C=CC1=C2C=C(C3CC3)N(C(CO)CO)C=C2C(=O)C(C)(OC(=O)c2ccco2)C1=O (configuration not stated),4.32% [at 8.59 µM],–
CC1OC(OCC2OC(Oc3c(-c4ccc(O)c(O)c4)oc4cc(O)cc(O)c4c3=O)C(O)C(O)C2O)[C@@H](O)C(O)C1O (some centres not stated),-10.4%,–
O=C(NCC1Cc2cc(F)cc(-c3cnccn3)c2O1)C1COc2ccccc2O1 (configuration not stated),-10.2%,–
CC[N+](C)(CC)CCC[n+]1c(-c2ccccc2)c2cc(N)ccc2c2ccc(N)cc21,–,3.16 µM (active)
CCc1noc(C)c1C(=O)NCCN1Cc2cc(OC)ccc2OC(CC)C1 (configuration not stated),-8.14%,–
CO[C@]1(NC(=O)CSC(F)F)C(=O)N2C(C(=O)O)=C(CSc3nnnn3CCO)CO[C@H]21,-13.4%,–
C[C@@H]1O[C@@H](OC[C@H]2O[C@@H](Oc3cc(O)c4c(c3)O[C@H](c3ccc(O)c(O)c3)CC4=O)[C@H](O)[C@@H](O)[C@@H]2O)[C@H](O)[C@H](O)[C@H]1O,-8.36%,–

SMILES,"activity change, negative = inhibition",Potency
CCCC[C@]12Cc3cc(C#N)ccc3[C@H](O1)c1c(cc(-c3ccccc3)oc1=O)O2,20.3% [at 8.59 µM],–
COc1cccc([C@@H]2Oc3ccc(Br)cc3C(=O)[C@H]2OC(=O)NCc2ccc3c(c2)OCO3)c1,-0.946%,–
COc1ccc(CC2c3cc(OC)c(OC)cc3CC[N+]2(C)CCC(=O)OCCCCCOC(=O)CC[N+]2(C)CCc3cc(OC)c(OC)cc3C2Cc2ccc(OC)c(OC)c2)cc1OC (configuration not stated),-6.74% [at 17.8 µM],–
COC1=C[C@H](C(=O)NCCNC(C)=O)[C@H](C)[C@@H](c2ccccc2)CC1=O,-0.439% [at 8.59 µM],–
C[C@H]1CCC[C@@]2(C)CCCC[C@]12O,-4.17%,–
Nc1nc(-c2ccc3c(c2)C(=Cc2cc(Br)c(O)c(Br)c2)C(=O)N3)cs1,9.64%,–
CC(=O)OCC(COC(C)=O)OC(C)=O,inactive,–
CCOC(=O)CN1C(=O)NC(CCc2ccccc2)C(C(C)=O)=C1C (configuration not stated),-20.9% [at 8.59 µM],–
CCCCC/C=C\C/C=C\C/C=C\CCCCCCC(N)=O,4.71%,–
CCN(CC)CCCN=C1NC(c2ccccc2)C(C(=O)OC)=C(C)N1CC (configuration not stated),9.38% [at 8.59 µM],–
CC(=O)OCC(=O)[C@@]1(O)CCC2C3CCC4=CC(=O)CC[C@]4(C)C3C(=O)C[C@]21C (some centres not stated),-0.0255%,–
CNc1ncnc2ccc(-c3cccc(NS(C)(=O)=O)c3)cc12,-5.28%,–
O=c1c(O)c(-c2ccc(O)cc2)oc2ccccc12,-13.3%,–
Cc1ccc(-c2ccc(CN3C(C(C)C)C(=O)N(Cc4cn(CCC5OCCCO5)nn4)CCS3(=O)=O)cc2)cc1 (configuration not stated),-14.3%,–
CCc1cc2c(nc1CC)CCN(CCC(C)=NOC[C@@H](O)COCc1ccco1)C2,3.34% [at 8.59 µM],–
COC(=O)C(C(=O)OC)C1c2ccccc2C=C(C2CC2)N1C(=O)OC (configuration not stated),inactive,–
Cc1cccc(CNC(=O)c2cnn(-c3nccc(-c4ccccc4F)n3)c2C2CC2)n1,-0.396%,–
CCCCCCCC1=Cc2ccc(F)cc2C(C(C(=O)OC)C(=O)OC)N1C(=O)OC (configuration not stated),inactive,–
Nc1nc2[nH]c(=O)c(=O)[nH]c2c(=O)[nH]1,5.82%,–
CN1CCC[C@@H]1CCO[C@](C)(c1ccccc1)c1ccc(Cl)cc1,-29.2% [at 17.8 µM],–
CCCCCCN1C[C@@H](O)[C@H](n2cc(-c3ccc(F)cc3)nn2)C[C@H]1c1ccccc1,-27.3%,–

SMILES,"activity change, negative = inhibition",Potency
COCCN1C(=S)NC(c2cccc(F)c2)C(C(=O)OC)=C1C (configuration not stated),11% [at 8.59 µM],–
CC(C)(Cc1c[nH]c2ccc(Cl)cc12)NCCOc1ccccc1OCC1CC1,–,28.2 µM (active)
CCOC(=O)Cn1c(=O)sc2cccc(Cl)c21,-6.52%,–
COCOc1cc(OC)ccc1C(=O)/C=C/c1ccc([N+](=O)[O-])cc1,-5.23%,–
COc1cccc(CN2CCC3(CC2)c2ccccc2[C@@H](NC(=O)c2ccccc2OC)[C@@H]3O)c1,-19.8%,–
CCCCCCN1C[C@H](O)[C@@H](n2cc(COC(=O)c3ccccc3)nn2)C[C@H]1c1ccc(Cl)cc1,-31.6%,–
Oc1ccc(Cl)c2c1CCC2,-0.737%,–
COc1ccc(NC(=O)C[C@H]2C(=O)N(CCc3ccccc3)C[C@@H]2C)cc1,-3.95%,–
CCN(CC)CCCC(C)Nc1ccnc2cc(Cl)ccc12 (configuration not stated),inactive,–
O=C(NCc1ccco1)O[C@@H]1C(=O)c2cc(Br)ccc2O[C@H]1c1ccc2c(c1)OCO2,-1.63%,–
CCOC(=O)C1=C(C(=O)OCC)C(C(=O)OCC)N(S(=O)(=O)C(F)(F)F)c2ccccc21 (configuration not stated),-6.28%,–
CC[C@H](C)[C@H](NC(=O)[C@@H](N)CCC(=O)O)C(=O)N[C@@H](CC(C)C)C(=O)N[C@@H](CC(=O)O)C(=O)N[C@H](C(=O)N1CCC[C@H]1C(=O)N[C@@H](CO)C(=O)N[C@H](C(=O)O)[C@@H](C)O)C(C)C,-17.7%,–
c1ccc2c(c1)[I+]c1ccccc1-2,–,0.891 µM (active)
CC(C)c1cnc(NC(=O)Cc2ccccc2)s1,19.7%,–
Fc1ccc(C(OCCN2CCN(C/C=C\c3ccccc3)CC2)c2ccc(F)cc2)cc1,–,28.2 µM (active)
COC(=O)c1ccccc1-c1cc(C)cc2c1OC(CNC(=O)C1CCOC1)C2 (configuration not stated),-27.8%,–
O=S(O)CNc1ccc(S(=O)(=O)c2ccc(NCS(=O)O)cc2)cc1,1.37%,–
CCCCCCc1cc2cc(OC)c(OC)cc2c2c(C(=O)OC)c(C(=O)OC)c(C(=O)OC)n12,-14.4% [at 8.59 µM],–
CC(C)[C@@H](CO[Si](C)(C)C(C)(C)C)N1C[C@@H](N2CCCC2)CS1(=O)=O,-10.9%,–
C=CCC(C)(O)c1ccco1 (configuration not stated),-0.27%,–
CC[C@@H]1Cc2cc(O)ccc2C2=C1c1ccc(O)cc1C[C@H]2CC,–,20 µM (active)

SMILES,"activity change, negative = inhibition",Potency
CCS(=O)(=O)N(C)[C@@H]1c2cc(C#N)ccc2OC(C)(C)[C@H]1O,inactive,–
Brc1ccc(C2=NCCC(c3ccccc3)O2)cc1 (configuration not stated),-12.7%,–
NNc1nnc(Cc2ccncc2)c2ccccc12,-16.1%,–
OCCN1CCN(CC/C=C2\c3ccccc3Sc3ccc(C(F)(F)F)cc32)CC1,-11% [at 17.8 µM],–
CCC1CN(CCNC(=O)c2ccsc2)Cc2cc(OC)ccc2O1 (configuration not stated),-13.6%,–
NS(=O)(=O)c1ccc(N=Nc2c(O)[nH]c3cccc(CCc4ccncc4)c23)cc1,27.4%,–
CCCCN1CC(COCc2ccccc2)OCCS1(=O)=O (configuration not stated),14.1%,–
O=C(CCN1Cc2ccccc2OC(c2ccccc2)C1)N[C@@H]1CS(=O)(=O)C[C@H]1O (some centres not stated),-3.72%,–
C=C(C)C(O)C=CC=Cc1ccccc1 (configuration not stated),46.4% [at 8.59 µM],–
CC(C)=CCC[C@]1(C)[C@@H](CC=C(C)C)C[C@@]2(CC=C(C)C)C(=O)[C@]1(C(=O)C(C)C)C(=O)C(CC=C(C)C)=C2O,–,12.6 µM (active)
CC(=O)c1c(O)c(C)c(O)c(Cc2c(O)c3c(c(C(=O)/C=C\c4ccccc4)c2O)OC(C)(C)C=C3)c1O,–,15.8 µM (active)
COc1ccc(C2=C(N3CCc4ccccc43)C(=O)NC2=O)cc1,-26.5%,–
COC(=O)C12C[C@H](C)C3C(C)C(c4ccccc4C31)N2C(=O)C(F)(F)F (some centres not stated),4.09% [at 8.59 µM],–
C=O,7.43%,–
CO[C@@]12[C@@H](COC(N)=O)C3=C(C(=O)C(C)=C(N)C3=O)N1C[C@@H]1N[C@@H]12,-2.25%,–
Cc1ccc(-c2ncc(Cl)cc2-c2ccc(S(C)(=O)=O)cc2)cn1,-8.61%,–
CC(C)(O)CCC(O)[C@@](C)(O)C1CC[C@]2(O)C3=CC(=O)C4CC(O)C(O)C[C@]4(C)C3CC[C@]12C (some centres not stated),-0.611%,–
C#CCN([C@@H](C)C(=O)OCC)S(=O)(=O)c1ccc(Br)cc1F,21.8%,–
COC(=O)C12C[C@@H](C)C3C(C)C(c4ccccc4C31)N2C(=O)C(F)(F)F (some centres not stated),4.36% [at 8.59 µM],–
